BAZ2B block: qHTS Assay for Inhibitors of BAZ2B. actives 4.4% (n = 360,000). AlphaScreen BAZ2B-H3K14Ac peptide displacement. Potency, µM (highest dose often 114 µM), for the others: at the highest dose activity change, negative = inhibition, hits mostly inhibitors. Bromodomain adjacent to zinc finger domain protein 2B (Homo sapiens), Q9UIF8; note: % is set by controls: 0 for no effect and ±100 for the full control effect; nearly all actives have a fitted effect of over 60% in size
Target sequence (Q9UIF8 whole entry, looked up, the tested form may be a part): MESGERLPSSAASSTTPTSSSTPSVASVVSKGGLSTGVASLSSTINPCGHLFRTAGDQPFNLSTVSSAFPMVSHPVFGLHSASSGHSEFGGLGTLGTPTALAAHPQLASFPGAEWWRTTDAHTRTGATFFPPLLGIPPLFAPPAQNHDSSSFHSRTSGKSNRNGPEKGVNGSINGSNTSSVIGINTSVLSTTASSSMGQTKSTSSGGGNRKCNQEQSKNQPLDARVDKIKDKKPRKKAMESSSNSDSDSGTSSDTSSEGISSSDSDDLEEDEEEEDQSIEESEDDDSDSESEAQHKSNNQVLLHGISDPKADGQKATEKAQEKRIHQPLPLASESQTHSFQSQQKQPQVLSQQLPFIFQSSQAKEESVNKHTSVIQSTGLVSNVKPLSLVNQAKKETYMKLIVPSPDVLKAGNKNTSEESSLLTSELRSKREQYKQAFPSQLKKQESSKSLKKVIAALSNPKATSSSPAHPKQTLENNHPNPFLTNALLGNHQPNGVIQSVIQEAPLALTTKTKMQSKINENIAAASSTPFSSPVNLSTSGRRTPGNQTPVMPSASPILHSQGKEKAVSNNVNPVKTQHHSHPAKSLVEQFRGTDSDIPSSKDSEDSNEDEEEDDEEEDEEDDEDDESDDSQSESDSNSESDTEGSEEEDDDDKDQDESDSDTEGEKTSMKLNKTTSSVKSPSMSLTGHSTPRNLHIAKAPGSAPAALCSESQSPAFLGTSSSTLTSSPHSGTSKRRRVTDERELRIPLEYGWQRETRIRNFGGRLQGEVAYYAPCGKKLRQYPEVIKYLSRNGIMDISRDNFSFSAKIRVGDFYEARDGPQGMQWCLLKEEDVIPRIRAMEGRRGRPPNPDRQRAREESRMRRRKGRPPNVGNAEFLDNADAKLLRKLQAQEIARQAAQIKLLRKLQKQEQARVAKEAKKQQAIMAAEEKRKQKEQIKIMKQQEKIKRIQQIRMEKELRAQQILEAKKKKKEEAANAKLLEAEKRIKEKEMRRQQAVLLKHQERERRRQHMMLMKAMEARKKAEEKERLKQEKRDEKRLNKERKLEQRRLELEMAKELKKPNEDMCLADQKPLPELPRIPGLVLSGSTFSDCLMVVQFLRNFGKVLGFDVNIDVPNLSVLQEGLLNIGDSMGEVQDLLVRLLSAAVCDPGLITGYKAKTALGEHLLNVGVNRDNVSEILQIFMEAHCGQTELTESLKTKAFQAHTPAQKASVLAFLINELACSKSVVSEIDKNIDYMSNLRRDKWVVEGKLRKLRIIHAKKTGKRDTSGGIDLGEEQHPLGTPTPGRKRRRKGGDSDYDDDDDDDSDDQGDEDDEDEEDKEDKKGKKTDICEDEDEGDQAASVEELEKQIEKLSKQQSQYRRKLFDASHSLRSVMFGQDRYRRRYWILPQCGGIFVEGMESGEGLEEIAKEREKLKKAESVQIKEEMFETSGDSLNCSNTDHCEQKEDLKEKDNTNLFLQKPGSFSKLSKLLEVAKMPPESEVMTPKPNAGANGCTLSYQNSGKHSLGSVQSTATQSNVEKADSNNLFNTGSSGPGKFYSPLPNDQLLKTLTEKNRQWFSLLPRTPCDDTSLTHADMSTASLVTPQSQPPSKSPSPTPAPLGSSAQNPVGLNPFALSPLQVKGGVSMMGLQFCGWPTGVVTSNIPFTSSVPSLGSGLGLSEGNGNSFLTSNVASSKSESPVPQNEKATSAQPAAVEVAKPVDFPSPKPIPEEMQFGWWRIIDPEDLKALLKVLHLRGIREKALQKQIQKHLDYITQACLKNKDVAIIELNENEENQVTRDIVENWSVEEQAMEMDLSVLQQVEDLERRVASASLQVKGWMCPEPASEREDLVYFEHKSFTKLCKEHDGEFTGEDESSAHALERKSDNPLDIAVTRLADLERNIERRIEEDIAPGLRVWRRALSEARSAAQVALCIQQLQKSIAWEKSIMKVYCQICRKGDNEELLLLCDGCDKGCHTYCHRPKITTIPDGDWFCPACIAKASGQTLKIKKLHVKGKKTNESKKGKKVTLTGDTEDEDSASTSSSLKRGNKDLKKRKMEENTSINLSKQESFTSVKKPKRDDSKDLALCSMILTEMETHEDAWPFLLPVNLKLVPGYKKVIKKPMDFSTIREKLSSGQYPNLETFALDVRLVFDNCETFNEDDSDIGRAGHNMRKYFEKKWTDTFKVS
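AlphaScreen displacement: compounds (up to 110uM) incubated 30 min at room temperature with a preformed 50 nM BAZ2B/50 nM biotinylated H3K14Ac peptide complex in PBS pH 7.4 with Tween-20. Donor and acceptor beads at 10 ug/mL final added, 20 min light-protected before reading.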
G9a block: qHTS Assay for Inhibitors of Histone Lysine Methyltransferase G9a; G9a H3K9 monomethylation, AlphaScreen, 2 h; AID 504332, 2011; actives 8.8% (n = 350,000); Potency, µM (top dose mostly 102 µM), without a hit: at the top dose activity, negative = inhibition, actives largely listed as inhibitors; note: % is set by controls: 0 for no effect and ±100 for the full control effect; nearly all actives have a fitted effect of over 75% in size
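Methyltransferase reactions run at room temperature for 2 h (20 nM enzyme, 500 nM biotin-H3K9 peptide, 20 uM SAM) after a 15 min compound preincubation; product detected by AlphaScreen beads and anti-H3K9me1 antibody.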
HP1b binding inh: HTS for Inhibitors of HP1-beta Chromodomain Interactions with Methylated Histone Tails. Chromobox protein homolog 1 (Homo sapiens), P83916. AlphaScreen HP1-beta / biotin-H3K9me3 peptide binding. Potency, µM (doses to about 114 µM), for inactives: top-dose activity change, negative = inhibition, hits mostly inhibitors. actives 0.56% (n = 390,000); note: nearly all actives have a fitted effect of over 70% in size
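Compound inhibition of the preformed complex between 50 nM HP1-beta and 50 nM biotinylated H3K9me3 peptide was read by AlphaScreen. Buffer was PBS pH 7.4 with 0.01% Tween-20. Incubations ran 30 min at room temperature, with 10 ug/mL donor/acceptor beads.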
GLS inhibitor: qHTS for Inhibitors of Glutaminase (GLS) | GLS enzymatic activity, qHTS titration | Potency, µM (highest dose often 45.5 µM), for inactives: at the highest dose activity change, negative = inhibition, hits mostly inhibitors | actives 0.21% (n = 410,000); note: % is set by controls: 0 for no effect and ±100 for the full control effect
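Enzyme dispensed in phosphate buffer (45 mM, pH 8.2, 0.02% Tween-20), compounds pinned in, then 1 mM L-glutamine solution and the glutamate oxidase–HRP–Amplex Red mix added; fluorescence read immediately and again after 30 min at room temperature.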
JMJD2A Tudor: qHTS Assay for Inhibitors of JMJD2A-Tudor Domain; AlphaScreen JMJD2A-Tudor / H3K4me3 peptide binding; Potency, µM (series often up to 114 µM), for inactives: top-dose activity change, negative = inhibition, hits mostly inhibitors; Lysine-specific demethylase 4A (Homo sapiens), O75164; actives 4.4% (n = 390,000); note: % is set by controls: 0 for no effect and ±100 for the full control effect; nearly all actives have a fitted effect of over 50% in size
* hit, by the source's call; ? = inconclusive; · = not tested or not shown; [ ] = another dose, or the depositor's remark. The list is not random: actives were taken first. Their share in the collection is about 10%. Calls come from the whole dose curve; as a rule, active = well fitted curve in the direction sought with a large enough effect; inconclusive = small, poorly fitted or top-dose-only effect, or another doubt; inactive = no such curve, though single readings can be large; an effect the other way counts as inactive or inconclusive. Potency is the fitted concentration of half-maximal effect.

SMILES | BAZ2B block | G9a block | HP1b binding inh | GLS inhibitor | JMJD2A Tudor
C#CCOCCOCCOCCNc1nc(N2CCN(C(=O)[C@H](CCCCN)n3cc(CCCC)nn3)CC2)nc(N2CCN(C(=O)[C@H](Cc3ccc(O)cc3)n3cc(CCO)nn3)CC2)n1 | ? | 40µM* | -19% | 12% | 79µM*
C=CCNC(=O)C1CC2Cn3c(nc4ccccc43)C2N1C (stereo unspecified) | -3% | ? | 55% | -3% | -8%
COc1ccc(-n2c(C)nc3sc4c(c3c2=O)CCC4)cc1 | 1% | -46% | -24% | 4% | 3%[11.4 µM]
Cc1cccc(N=C/C(C(=O)C(F)(F)F)=C(\O)c2ccco2)c1 | 5% | 44%[59 µM] | 25% | 14% | -20%
Cc1ccc(NC(=O)CN2C(=O)S/C(=C\c3cc(C)n(C)c3C)C2=O)cc1 | 2%[57.1 µM] | -1% | 15% | -7% | -19%
COc1cc(C2NC(=O)c3c(sc4c3CCN(C)C4)N2)ccc1OC(=O)c1ccccc1 (stereo unspecified) | -25% | 10µM* | -4% | -3% | -34%
CC(=O)Nc1ccc(S(=O)(=O)NNC(=O)COc2ccc(Cl)cc2Cl)cc1 | -17% | 50µM* | 33% | 0% | -17%
COc1cccc(C(=O)N2CCN(Cc3ccc(OC)cc3OC)CC2)c1 | 25µM* | 7.9µM* | ? | 4% | 13µM*
CCc1c(C)sc(NC(=S)Nc2cccnc2)c1C(=O)OC | 13% | 45µM* | 10% | -15% | -7%[57.1 µM]
O=C(c1n[nH]c2ccccc12)N1CCN(S(=O)(=O)c2ccc(Cl)cc2)CC1 | 2% | 1%[12.7 µM] | 21% | -3% | -13%
O=C(Nc1ncn[nH]1)c1ccccc1Br | -1% | -5%[59 µM] | 40% | -2% | -3%
CC[N+]1(C)CCC(O)(c2ccc(OC)cc2)C(C(=O)c2ccc(OC)cc2)C1 (stereo unspecified) | · | · | -5% | -10% | 89µM*
COc1ccc(-n2c(SC)nc3sc4c(c3c2=O)CCN(C)C4)cc1 | -30% | ? | 25% | 6% | -24%
Nc1nnnn1N=C1CCCCC1 | 1% | -36%[59 µM] | 28% | -1% | 4%
Cc1cc(S(=O)(=O)N2CCN(CC(=O)N(C)Cc3ccccc3)CC2)ccc1Br | -7% | 56µM* | 23% | 0% | -11%
CCOc1cc(OCC)cc(C(=O)NCc2ccco2)c1 | ? | 18% | -17% | 3% | 89µM*
CC(=O)c1sc(NC(=O)C2CC(=O)N(Cc3ccco3)C2)nc1-c1ccccc1 (stereo unspecified) | ? | 50µM* | ? | 61% | ?
O=S(=O)(c1ccc(Br)cc1Cl)N1CCN(CCO)CC1 | · | ? | 34% | -2% | -9%
COc1ccc(/C=N/NC(=O)CN2CCN(Cc3ccccc3)CC2)cc1Br | -21% | 6% | -8% | 0% | -21%
Cc1ccc(-n2nc3c(=O)n(C(C)C(=O)NCc4ccccc4C)nc(C)c3c2C)cc1 (stereo unspecified) | ? | -31%[59 µM] | 65% | 1% | -20%
Cc1[nH]n(-c2ccc(Br)cc2)c(=O)c1/C=N/NC(=O)c1ccccc1 | 32µM* | ? | 38% | 34% | 79µM*
Cc1ccc(O)c(N=Cc2cc(Cc3ccccc3)cc([N+](=O)[O-])c2O)c1 | 10µM* | ? | ? | 11µM* | 40µM*
CC1=CC(c2ccccc2)n2nc(NC(=O)CCC(=O)O)nc2N1 (stereo unspecified) | ? | ? | -14% | -14% | ?
CC(=O)CC(=O)Nc1ncc(C(F)(F)F)cc1Cl | -5% | ? | 9% | 5% | -5%
Cc1c(C(=O)NNC(=O)c2ccncc2)oc2ccc(Br)cc12 | 15% | 0% | 14% | 27% | -10%
SMILES | BAZ2B block | G9a block | HP1b binding inh | GLS inhibitor | JMJD2A Tudor
Cn1c(=O)[nH]c(=O)c2[nH]c(CN3CCN(C(=O)c4ccco4)CC3)nc21 | -22% | ? | 12% | 6% | 3.2µM*
CCn1c([N+](=O)[O-])nc2c1c(=O)[nH]c(=O)n2C | -15% | 40µM* | -3% | -2% | -32%
O=C(NCc1ccco1)c1cc2cc(Br)ccc2o1 | ? | 8.9µM* | ? | -20% | ?
O=c1c(N=Nc2ccc(O)cc2)c(-c2ccccc2)[nH]n1-c1ccc([N+](=O)[O-])cc1 | -29% | 7.1µM* | -8% | -5% | ?
COc1cc(/C=C2\SC(=S)N(C(C(=O)O)c3ccccc3)C2=O)ccc1O (stereo unspecified) | ? | 8.9µM* | ? | ? | -32%
CC(C)C(=O)OCc1cn(-c2ccc(Cl)c(Cl)c2)nn1 | 66% | 26% | -4% | 10% | 22µM*
O=C(NCC(c1ccc2c(c1)OCO2)N1CCOCC1)c1ccc(F)cc1 (stereo unspecified) | 2% | 19%[59 µM] | 18%[57 µM] | -9% | -6%
Cn1ccc(=S)c2ccccc21 | · | 32µM* | -3% | -25% | 8.9µM*
COc1ccc(CCNC(=O)c2nc(-c3ccc(Cl)cc3)n3c2CCCCC3)c(OC)c1 | 18µM* | 13µM* | -23% | 2% | 18µM*
O=C(O)/C=C/C(=O)Nc1ccccc1SC(F)(F)F | 1% | 8.9µM* | 27% | -1% | -19%
COC(=O)/C(C#N)=C/c1c(Oc2cc(C)cc(C)c2)nc2ccccn2c1=O | -12% | 11% | 16% | 30% | -18%
CCc1ccc(NC(=O)c2noc3c2CCCCC3)cc1 | 8% | 18%[59 µM] | 30% | -2% | 7%
CC(C)(C)c1cc(NC(=O)c2cccs2)no1 | · | · | 27% | -3% | -5%
C=CCN1C(=O)c2ccc(C(=O)OCC(=O)Nc3ccc(S(N)(=O)=O)cc3)cc2C1=O | 8% | 50µM* | -16% | -2% | -25%
Cc1ccc(CNC(=O)c2cc3c(=O)n(C)c4ccccc4c3n2C)cc1 | -4% | 6% | 9% | -4% | -19%
O=C(O)c1cccc(NC(=O)c2ccc3c(c2)C(=O)N(Cc2ccco2)C3=O)c1 | ? | · | 25% | ? | -13%
O=C(Nc1ccccc1F)NC1CCCCCCC1 | 4% | 76% | 24% | -6% | 5%
NNC(=O)c1ccc(CSc2n[nH]c(=O)[nH]c2=O)cc1 | -15% | 4µM* | 11% | -20% | -12%
c1csc(-c2nc3ccccn3c2NC2CCCCC2)c1 | ? | ? | 17% | 0% | -13%
C=CCn1c(C(C)C)nc2ccccc21 | -37% | -6%[59 µM] | 29% | 6% | -14%
O=C(NC(=S)NCc1ccncc1)c1ccccc1 | -4% | · | 22% | 1% | -10%
COc1ccc(CN2CCN(c3ncnc4scc(-c5ccc(F)cc5)c34)CC2)cc1 | ? | 15%[2.33 µM] | ? | -13% | ?

Assay outcomes deposited in PubChem BioAssay by National Center for Advancing Translational Sciences (NCATS).
